The record followed here is paper PMC7862700, “An all-to-all approach to the identification of sequence-specific readers for epigenetic DNA modifications on cytosine”.

Common to all, as to assay: DAPPL (digital affinity profiling via proximity ligation, sequencing); 10 mM Tris-HCl pH 7.5, 50 mM NaCl, 1 mM DTT, 4% glycerol, room temperature, 30 min; GST-TFs on glutathione beads, 16-mer random dsDNA library, 0.1% formaldehyde crosslink after washing; high values mean tight binding
The target in one experiment is T1, FEV (Homo sapiens, UniProt Q99581 1-238).
T1 sequence: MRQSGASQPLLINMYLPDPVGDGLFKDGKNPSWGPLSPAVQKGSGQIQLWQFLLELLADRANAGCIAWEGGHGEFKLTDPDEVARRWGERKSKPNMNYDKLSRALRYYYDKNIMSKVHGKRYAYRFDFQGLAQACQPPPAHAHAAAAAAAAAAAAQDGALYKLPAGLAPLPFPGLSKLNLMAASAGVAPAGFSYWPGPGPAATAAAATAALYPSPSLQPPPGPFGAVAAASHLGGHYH
Particulars: protein: recombinant; tags: N-terminal GST; dsDNA, one strand shown. In a few lines: (§1)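 Human transcription factors were made in yeast as GST fusions, captured on glutathione beads and barcoded with DNA. With a tag-only sample included, the pool was incubated with 200 nmole of a random double-stranded 16-mer DNA library in Tris/NaCl/DTT/glycerol buffer at room temperature for 30 min, then crosslinked with 0.1% formaldehyde after washing, ligated by proximity, amplified and sequenced. For binding signal, each hexamer's read frequency for a factor is divided by its frequency for the tag-only sample.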

The target of a further experiment is ETV5 (Homo sapiens, UniProt P41161 1-510). Particulars: protein: recombinant; tags: N-terminal GST; dsDNA, one strand shown. In a few lines: as §1
Sequence of ETV5 (P41161 whole entry): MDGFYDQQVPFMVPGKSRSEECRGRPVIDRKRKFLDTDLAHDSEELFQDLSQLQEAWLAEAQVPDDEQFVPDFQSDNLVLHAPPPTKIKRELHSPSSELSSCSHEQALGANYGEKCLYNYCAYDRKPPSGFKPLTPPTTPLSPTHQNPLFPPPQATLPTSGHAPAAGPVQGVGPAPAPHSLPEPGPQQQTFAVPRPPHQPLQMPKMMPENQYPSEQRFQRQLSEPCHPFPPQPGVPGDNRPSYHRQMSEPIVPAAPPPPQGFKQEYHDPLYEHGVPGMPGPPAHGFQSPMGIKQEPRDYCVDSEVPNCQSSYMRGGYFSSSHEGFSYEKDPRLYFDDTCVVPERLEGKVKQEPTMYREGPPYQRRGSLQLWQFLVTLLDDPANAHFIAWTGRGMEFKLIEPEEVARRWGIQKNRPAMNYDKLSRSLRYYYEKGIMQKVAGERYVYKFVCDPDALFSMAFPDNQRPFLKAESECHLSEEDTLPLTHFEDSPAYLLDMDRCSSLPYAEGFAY
For another experiment, the target named is HSF1 (Homo sapiens, UniProt Q00613 1-529). The following applies: protein: recombinant; tags: N-terminal GST; chain copies: 3; dsDNA, one strand shown. In a few lines: as §1
Sequence of HSF1 (Q00613 whole entry): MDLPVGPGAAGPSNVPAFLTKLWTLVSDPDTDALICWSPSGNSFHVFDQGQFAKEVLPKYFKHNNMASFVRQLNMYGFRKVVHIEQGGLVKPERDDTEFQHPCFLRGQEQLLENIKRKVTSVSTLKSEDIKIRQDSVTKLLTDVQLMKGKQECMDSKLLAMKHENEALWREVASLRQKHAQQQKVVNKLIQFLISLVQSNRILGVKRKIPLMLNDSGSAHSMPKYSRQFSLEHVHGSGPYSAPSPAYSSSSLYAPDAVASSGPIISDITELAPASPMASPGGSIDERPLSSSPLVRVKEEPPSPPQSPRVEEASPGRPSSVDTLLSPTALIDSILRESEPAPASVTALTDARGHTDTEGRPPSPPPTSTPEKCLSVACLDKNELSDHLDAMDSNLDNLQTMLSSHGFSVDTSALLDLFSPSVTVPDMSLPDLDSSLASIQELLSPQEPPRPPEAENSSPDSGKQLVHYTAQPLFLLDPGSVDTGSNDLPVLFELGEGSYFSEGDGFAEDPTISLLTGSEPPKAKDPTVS
The target of the next experiment is T2, SPIC (Homo sapiens, UniProt Q8N5J4 1-248).
T2 sequence: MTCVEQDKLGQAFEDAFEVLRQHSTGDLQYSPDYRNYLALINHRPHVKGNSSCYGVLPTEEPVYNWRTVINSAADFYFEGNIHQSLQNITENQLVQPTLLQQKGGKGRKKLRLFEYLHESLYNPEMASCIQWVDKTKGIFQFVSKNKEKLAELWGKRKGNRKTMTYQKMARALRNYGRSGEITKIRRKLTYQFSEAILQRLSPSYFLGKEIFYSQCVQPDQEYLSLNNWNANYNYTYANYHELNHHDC
The following applies: protein: recombinant; tags: N-terminal GST; dsDNA, one strand shown. In a few lines: as §1

Another experiment concerns the target ELF4 (Homo sapiens, UniProt Q99607 1-663). Particulars: protein: recombinant; tags: N-terminal GST; dsDNA, one strand shown. In a few lines: as §1
In a further experiment the target is T3, ELK4 (Homo sapiens, UniProt P28324-2 1-405).
T3 sequence: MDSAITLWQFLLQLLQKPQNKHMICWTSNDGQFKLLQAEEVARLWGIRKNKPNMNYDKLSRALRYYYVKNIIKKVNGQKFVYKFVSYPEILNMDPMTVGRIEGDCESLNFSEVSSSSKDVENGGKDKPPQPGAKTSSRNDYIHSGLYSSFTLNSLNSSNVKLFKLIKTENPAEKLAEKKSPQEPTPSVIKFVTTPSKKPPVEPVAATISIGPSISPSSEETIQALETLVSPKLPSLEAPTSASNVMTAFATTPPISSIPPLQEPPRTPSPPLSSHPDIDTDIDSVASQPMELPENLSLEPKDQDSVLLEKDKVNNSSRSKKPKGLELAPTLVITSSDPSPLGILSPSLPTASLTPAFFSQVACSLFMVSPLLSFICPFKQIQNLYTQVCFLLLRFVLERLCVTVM
The following applies: protein: recombinant; tags: N-terminal GST; dsDNA, one strand shown. In short, it runs like this: as §1

Another experiment addresses T4, ETV2 (Homo sapiens, UniProt O00321 1-342).
T4 sequence: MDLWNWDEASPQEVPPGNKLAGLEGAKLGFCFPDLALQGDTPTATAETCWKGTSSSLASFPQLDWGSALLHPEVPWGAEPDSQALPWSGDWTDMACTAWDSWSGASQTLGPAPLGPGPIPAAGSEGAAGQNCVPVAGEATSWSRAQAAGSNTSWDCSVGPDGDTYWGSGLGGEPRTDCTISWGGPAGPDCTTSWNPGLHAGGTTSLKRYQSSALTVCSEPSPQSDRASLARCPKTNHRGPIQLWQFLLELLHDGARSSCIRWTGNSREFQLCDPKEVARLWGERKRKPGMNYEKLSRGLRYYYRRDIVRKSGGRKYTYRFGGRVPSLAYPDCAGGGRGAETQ
Particulars: protein: recombinant; tags: N-terminal GST; dsDNA, one strand shown. In short, it runs like this:
as §1

For another experiment, the target named is T5, ELF3 (Homo sapiens, UniProt P78545 1-371).
T5 sequence: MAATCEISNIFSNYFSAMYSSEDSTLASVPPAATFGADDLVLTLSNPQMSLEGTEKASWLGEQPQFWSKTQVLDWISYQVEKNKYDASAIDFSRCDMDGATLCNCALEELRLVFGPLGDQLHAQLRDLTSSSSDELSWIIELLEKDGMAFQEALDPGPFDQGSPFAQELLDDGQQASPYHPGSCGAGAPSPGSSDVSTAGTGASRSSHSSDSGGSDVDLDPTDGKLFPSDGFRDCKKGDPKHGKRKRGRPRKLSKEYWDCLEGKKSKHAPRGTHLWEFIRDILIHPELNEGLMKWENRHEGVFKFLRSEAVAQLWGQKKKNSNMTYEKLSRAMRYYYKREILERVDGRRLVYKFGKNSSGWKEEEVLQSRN
Particulars: protein: recombinant; tags: N-terminal GST; dsDNA, one strand shown. In a few lines:
as §1

For the next experiment, the target named is CRX (Homo sapiens, UniProt O43186 1-299). The following applies: protein: recombinant; tags: N-terminal GST; dsDNA, one strand shown. In a few lines:
as §1

The next experiment deals with ETV1 (Homo sapiens, UniProt P50549 1-477). Particulars: protein: recombinant; tags: N-terminal GST; dsDNA, one strand shown. In a few lines: as §1
Sequence of ETV1 (P50549 whole entry): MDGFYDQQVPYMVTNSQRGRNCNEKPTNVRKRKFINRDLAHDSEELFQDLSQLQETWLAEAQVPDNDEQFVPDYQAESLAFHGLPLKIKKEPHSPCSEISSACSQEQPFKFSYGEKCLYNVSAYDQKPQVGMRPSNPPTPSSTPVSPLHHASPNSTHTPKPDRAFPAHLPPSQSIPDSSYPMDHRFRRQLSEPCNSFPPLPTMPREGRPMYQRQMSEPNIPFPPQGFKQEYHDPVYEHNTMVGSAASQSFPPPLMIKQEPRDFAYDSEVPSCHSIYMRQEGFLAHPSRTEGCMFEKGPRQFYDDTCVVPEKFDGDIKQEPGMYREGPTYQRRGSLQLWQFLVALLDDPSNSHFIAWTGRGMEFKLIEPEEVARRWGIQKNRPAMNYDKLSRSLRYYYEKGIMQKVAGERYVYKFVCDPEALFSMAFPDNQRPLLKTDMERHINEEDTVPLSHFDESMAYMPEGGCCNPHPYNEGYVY
For a further experiment, the target named is T6, ERF (Homo sapiens, UniProt P50548 1-548).
T6 sequence: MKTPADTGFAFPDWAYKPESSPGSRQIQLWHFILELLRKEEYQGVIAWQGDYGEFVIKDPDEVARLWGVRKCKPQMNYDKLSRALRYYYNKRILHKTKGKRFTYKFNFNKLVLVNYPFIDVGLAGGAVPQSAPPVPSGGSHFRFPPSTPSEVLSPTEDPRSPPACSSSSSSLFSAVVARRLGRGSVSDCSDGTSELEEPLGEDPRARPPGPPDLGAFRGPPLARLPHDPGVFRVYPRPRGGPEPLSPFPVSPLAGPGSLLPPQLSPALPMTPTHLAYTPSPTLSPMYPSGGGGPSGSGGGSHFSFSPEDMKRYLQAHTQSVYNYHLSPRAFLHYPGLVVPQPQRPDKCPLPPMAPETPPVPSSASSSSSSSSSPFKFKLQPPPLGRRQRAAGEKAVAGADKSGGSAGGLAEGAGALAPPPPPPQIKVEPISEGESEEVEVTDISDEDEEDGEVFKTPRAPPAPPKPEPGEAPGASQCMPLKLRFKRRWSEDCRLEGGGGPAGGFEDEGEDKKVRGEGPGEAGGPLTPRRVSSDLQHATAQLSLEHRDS
Particulars: protein: recombinant; tags: N-terminal GST; dsDNA, one strand shown. In short, it runs like this: as §1

Another experiment concerns the target T7, ETV3L (Homo sapiens, UniProt Q6ZN32 1-361).
T7 sequence: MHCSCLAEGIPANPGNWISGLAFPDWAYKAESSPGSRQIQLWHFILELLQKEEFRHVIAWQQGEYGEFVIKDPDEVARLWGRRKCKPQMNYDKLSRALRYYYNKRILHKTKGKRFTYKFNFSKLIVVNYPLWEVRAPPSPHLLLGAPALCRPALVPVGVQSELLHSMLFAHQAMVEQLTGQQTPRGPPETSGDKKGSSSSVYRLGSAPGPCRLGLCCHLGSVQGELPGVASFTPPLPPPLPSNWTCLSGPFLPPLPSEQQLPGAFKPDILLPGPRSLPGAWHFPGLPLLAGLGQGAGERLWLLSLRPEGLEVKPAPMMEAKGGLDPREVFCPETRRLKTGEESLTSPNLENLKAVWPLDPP
Particulars: protein: recombinant; tags: N-terminal GST; dsDNA, one strand shown. In short, it runs like this: as §1

Another experiment concerns the target T8, ETS2 (Homo sapiens, UniProt P15036 1-469).
T8 sequence: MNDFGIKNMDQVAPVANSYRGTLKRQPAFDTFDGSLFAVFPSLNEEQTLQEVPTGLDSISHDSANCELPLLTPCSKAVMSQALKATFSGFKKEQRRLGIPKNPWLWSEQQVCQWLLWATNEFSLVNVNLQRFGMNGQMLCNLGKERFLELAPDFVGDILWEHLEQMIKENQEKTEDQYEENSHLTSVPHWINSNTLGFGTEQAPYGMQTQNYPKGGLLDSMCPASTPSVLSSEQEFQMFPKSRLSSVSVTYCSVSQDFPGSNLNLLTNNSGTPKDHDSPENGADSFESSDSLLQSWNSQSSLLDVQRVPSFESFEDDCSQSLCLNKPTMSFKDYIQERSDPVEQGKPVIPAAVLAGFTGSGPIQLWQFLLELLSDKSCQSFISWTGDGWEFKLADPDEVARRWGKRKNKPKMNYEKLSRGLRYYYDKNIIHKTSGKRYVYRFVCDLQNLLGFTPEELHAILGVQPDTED
The following applies: protein: recombinant; tags: N-terminal GST; dsDNA, one strand shown. In short, it runs like this: as §1

The next experiment has as its target T9, SPDEF (Homo sapiens, UniProt O95238 1-335).
T9 sequence: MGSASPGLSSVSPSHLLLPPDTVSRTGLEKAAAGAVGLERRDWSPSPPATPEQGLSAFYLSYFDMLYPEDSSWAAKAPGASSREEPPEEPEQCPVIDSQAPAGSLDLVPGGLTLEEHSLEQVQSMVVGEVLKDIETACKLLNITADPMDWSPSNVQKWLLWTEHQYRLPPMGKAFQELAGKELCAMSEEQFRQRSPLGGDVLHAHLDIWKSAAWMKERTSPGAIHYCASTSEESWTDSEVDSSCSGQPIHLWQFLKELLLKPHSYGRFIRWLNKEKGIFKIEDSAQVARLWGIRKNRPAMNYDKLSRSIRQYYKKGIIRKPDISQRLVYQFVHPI
The following applies: protein: recombinant; tags: N-terminal GST; dsDNA, one strand shown. In short, it runs like this:
as §1

The next experiment addresses T10, ETV7 (Homo sapiens, UniProt Q9Y603 1-341).
T10 sequence: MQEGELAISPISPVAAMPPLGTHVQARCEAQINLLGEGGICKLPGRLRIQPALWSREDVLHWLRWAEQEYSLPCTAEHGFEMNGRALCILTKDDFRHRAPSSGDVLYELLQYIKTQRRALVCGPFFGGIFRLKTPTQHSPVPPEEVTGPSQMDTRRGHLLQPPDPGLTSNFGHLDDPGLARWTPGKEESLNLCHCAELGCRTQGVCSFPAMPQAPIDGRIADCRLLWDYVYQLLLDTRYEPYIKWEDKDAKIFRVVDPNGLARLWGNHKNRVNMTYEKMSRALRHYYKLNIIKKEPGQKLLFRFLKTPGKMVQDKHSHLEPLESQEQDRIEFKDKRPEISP
Particulars: protein: recombinant; tags: N-terminal GST; dsDNA, one strand shown. In short, it runs like this:
as §1

Another experiment has as its target T11, ELF5 (Homo sapiens, UniProt Q9UKW6-2 1-255).
T11 sequence: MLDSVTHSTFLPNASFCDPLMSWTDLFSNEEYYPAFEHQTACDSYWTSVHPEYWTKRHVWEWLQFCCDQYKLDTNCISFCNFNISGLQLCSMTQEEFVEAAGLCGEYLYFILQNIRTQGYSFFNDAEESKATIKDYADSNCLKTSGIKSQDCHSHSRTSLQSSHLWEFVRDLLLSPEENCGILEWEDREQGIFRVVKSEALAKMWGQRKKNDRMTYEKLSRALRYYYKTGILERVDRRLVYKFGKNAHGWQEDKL
Particulars: protein: recombinant; tags: N-terminal GST; dsDNA, one strand shown. In a few lines:
as §1

Another experiment has as its target T12, ETV3 (Homo sapiens, UniProt P41162-2 1-143).
T12 sequence: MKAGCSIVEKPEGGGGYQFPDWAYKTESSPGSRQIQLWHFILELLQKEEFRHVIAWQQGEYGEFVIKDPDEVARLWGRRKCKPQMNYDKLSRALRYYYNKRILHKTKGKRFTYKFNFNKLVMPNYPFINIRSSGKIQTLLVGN
Particulars: protein: recombinant; tags: N-terminal GST; dsDNA, one strand shown. In a few lines:
as §1

In another experiment the target is ETV6 (Homo sapiens, UniProt P41212 1-452). Particulars: protein: recombinant; tags: N-terminal GST; dsDNA, one strand shown. In short, it runs like this:
as §1

Sequence of ELF4 (Q99607 whole entry): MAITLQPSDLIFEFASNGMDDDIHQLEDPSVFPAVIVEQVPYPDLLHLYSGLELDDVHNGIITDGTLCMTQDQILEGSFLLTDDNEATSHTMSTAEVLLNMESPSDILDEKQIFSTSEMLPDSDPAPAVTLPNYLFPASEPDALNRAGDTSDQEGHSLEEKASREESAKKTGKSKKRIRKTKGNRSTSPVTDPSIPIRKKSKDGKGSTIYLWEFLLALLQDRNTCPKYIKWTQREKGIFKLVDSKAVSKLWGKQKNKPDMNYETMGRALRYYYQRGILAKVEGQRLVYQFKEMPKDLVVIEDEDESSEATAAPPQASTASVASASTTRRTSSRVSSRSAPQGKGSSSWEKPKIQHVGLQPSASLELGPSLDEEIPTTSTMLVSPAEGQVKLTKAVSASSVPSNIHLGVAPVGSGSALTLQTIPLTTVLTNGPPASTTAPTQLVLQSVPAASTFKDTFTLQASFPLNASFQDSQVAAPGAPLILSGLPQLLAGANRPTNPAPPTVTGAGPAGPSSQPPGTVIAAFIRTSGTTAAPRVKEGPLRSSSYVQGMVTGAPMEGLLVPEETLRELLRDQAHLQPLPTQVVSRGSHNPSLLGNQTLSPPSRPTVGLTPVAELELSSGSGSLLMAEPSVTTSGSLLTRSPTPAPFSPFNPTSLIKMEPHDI
Sequence of CRX (O43186 whole entry): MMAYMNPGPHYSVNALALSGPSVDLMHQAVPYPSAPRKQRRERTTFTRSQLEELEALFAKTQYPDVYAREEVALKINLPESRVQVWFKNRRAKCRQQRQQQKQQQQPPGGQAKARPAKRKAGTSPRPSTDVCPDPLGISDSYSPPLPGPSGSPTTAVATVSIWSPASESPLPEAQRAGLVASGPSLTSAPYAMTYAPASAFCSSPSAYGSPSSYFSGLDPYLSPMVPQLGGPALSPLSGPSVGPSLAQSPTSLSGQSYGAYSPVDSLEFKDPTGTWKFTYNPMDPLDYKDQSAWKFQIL
Sequence of ETV6 (P41212 whole entry): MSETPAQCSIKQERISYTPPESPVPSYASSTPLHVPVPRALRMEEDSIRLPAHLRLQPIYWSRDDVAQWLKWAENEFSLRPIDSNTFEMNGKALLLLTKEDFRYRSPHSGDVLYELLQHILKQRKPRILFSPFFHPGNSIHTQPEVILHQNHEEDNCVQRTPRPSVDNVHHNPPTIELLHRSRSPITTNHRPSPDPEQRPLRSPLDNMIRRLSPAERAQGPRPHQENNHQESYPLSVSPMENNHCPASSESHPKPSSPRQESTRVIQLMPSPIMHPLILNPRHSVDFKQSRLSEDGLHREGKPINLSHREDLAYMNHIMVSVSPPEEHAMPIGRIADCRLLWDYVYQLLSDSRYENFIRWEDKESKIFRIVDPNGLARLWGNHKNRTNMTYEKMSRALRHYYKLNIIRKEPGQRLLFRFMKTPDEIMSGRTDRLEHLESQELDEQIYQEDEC

On to CAATAA, for which the binding signal in the experiment with FEV was 1.1 fold enrichment (6-mer frequency, TF over GST control); in the experiment with ETV5 it was 1.14 fold enrichment (6-mer frequency, TF over GST control); with HSF1, 1.24 fold enrichment (6-mer frequency, TF over GST control); in the experiment with SPIC, 1.2 fold enrichment (6-mer frequency, TF over GST control); with ELF4 it was 1.16 fold enrichment (6-mer frequency, TF over GST control); with ELK4, 1.14 fold enrichment (6-mer frequency, TF over GST control). In addition, the binding signal with ETV2 is 1.14 fold enrichment (6-mer frequency, TF over GST control); in the experiment with ELF3 it was 1.27 fold enrichment (6-mer frequency, TF over GST control); in the experiment with CRX, 1.46 fold enrichment (6-mer frequency, TF over GST control); in the experiment with ETV1, 1.11 fold enrichment (6-mer frequency, TF over GST control); in the experiment with ERF it was 1.15 fold enrichment (6-mer frequency, TF over GST control); with ETV3L it was 1.13 fold enrichment (6-mer frequency, TF over GST control). The binding signal is 1.19 fold enrichment (6-mer frequency, TF over GST control) with ETS2; 1.05 fold enrichment (6-mer frequency, TF over GST control) in the experiment with SPDEF; 1.06 fold enrichment (6-mer frequency, TF over GST control) with ETV7; 1.06 fold enrichment (6-mer frequency, TF over GST control) in the experiment with ELF5; 1.14 fold enrichment (6-mer frequency, TF over GST control) with ETV3; 1.12 fold enrichment (6-mer frequency, TF over GST control) with ETV6.
